This is a sample that favours compounds with a hit; in the whole collection about 4.6% have one here.
D1 agonist: Allosteric Agonists of the Human D1 Dopamine Receptor: qHTS; AID 504660, 2011; activation, % at 2 µM; actives 1% (n = 360,000); D(1A) dopamine receptor (Homo sapiens), P21728; HEK293 T-REx D1 cells, calcium flux, agonist mode; further: 0% is about no effect
Target sequence (P21728 whole entry, looked up): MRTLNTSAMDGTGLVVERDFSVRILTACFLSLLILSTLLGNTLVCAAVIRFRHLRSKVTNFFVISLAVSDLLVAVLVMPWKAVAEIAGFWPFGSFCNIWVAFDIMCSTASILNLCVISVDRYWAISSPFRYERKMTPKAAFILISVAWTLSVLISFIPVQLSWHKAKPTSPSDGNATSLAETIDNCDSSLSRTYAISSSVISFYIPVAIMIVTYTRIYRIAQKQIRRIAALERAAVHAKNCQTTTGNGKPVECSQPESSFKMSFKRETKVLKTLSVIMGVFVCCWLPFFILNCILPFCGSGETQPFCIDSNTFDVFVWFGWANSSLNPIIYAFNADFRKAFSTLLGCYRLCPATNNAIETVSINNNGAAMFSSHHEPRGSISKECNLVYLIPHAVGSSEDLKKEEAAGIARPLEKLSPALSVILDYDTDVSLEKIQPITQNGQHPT
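Tetracycline-induced HEK293 TREx D1 cells, force-coupled to calcium signalling, were dye-loaded with a no-wash calcium kit. Compound was pin-added after a 10 s baseline. Fluorescence was read kinetically at 1 cycle/s for 180 s, with calcium rises flagged as agonism.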
TRHR PAM: qHTS for Small Molecule Agonists and Allosteric Enhancers of Human TRH Receptor: Primary Screen for Enhancers. TRHR cells, fluo-8 calcium fluorescence, EC20 TRH enhancement. enhancement, % at 2 µM. Thyrotropin-releasing hormone receptor (Homo sapiens), P34981. actives 0.66% (n = 360,000). AID 493056, 2011; in the data active means enhancement above about 30%; further: 0% is about no effect
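Enhancer read-out: after compound pinning and an initial kinetic agonist-mode read, an EC20 of TRH (10 nM final) was injected and fluo-8 calcium signal (Ex 480/Em 530) followed at 1 s/cycle for 100 cycles in TRHR-expressing cells.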
D1 antag: Antagonist of Human D 1 Dopamine Receptor: qHTS; activity change, negative = inhibition, % at 10 µM; AID 504652, 2011; HEK293 TREx D1 cells, calcium flux, dopamine EC80; active compounds read low; D(1A) dopamine receptor (Homo sapiens), P21728; actives 3.2% (n = 360,000); in the data active means activity change below about -30%; further: on the % scale 0 is the no-effect control and ±100 the full control effect
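Compound effects on dopamine-evoked calcium signalling were measured in tetracycline-induced HEK293 Trex D1 cells. Dopamine at EC80 followed a 180 s compound pre-read, and fluorescence was tracked kinetically for 180 s more.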
D1 PAM: Potentiators of Human D1 Dopamine Receptor: qHTS; HEK293 TREx D1 cells, calcium flux, dopamine EC20 potentiation; potentiation, % at 10 µM; actives 0.036% (n = 360,000); AID 504651, 2011; in the data active means potentiation above about 30%; further: 0% is about no effect
TRHR ag: qHTS for Small Molecule Agonists and Allosteric Enhancers of Human TRH Receptor: Primary Screen for Agonists; Thyrotropin-releasing hormone receptor (Homo sapiens), P34981; TRHR cells, calcium flux fluo-8, FDSS agonist mode; activation, % at 2 µM; actives 0.18% (n = 360,000); AID 493084, 2011; further: 0% is about no effect
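Read-out: compound-evoked intracellular calcium rise in TRHR cells, fluo-8 dye, kinetic FDSS fluorescence at 1 s/cycle following a 10-cycle baseline. Cells cultured overnight before dye loading (30 min–1.5 h, RT).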
* hit, by the source's call. Unless noted, no stated cut-off is given here; in the data, active means activation above about 30%; inactive means the rest.

SMILES	D1 agonist	TRHR PAM	D1 antag	D1 PAM	TRHR ag
COc1ccc(C(=O)C2CCCN(S(=O)(=O)c3ccccc3F)C2)c(C)c1 (stereo unspecified)	20	-3	7	1	0
S=C(NCCc1c[nH]c2ccccc12)NC1CC1	1	32*	0	-3	0
CCOc1ccccc1C(=O)NCC(=O)NNC(=O)c1cccc(S(=O)(=O)Nc2ccc(OC)cc2)c1	1	2	-20	-5	0
CCC1CN(C(=O)N2CCC(C(=O)NCc3cccc(F)c3)CC2)c2cc(C)ccc2O1 (stereo unspecified)	4	-14	3	-2	1
COc1cccc(CC(=O)N2CCCC(CO)(Cc3ccc(F)cc3F)C2)c1 (stereo unspecified)	7	-7	-47*	-5	0
CCCN(c1ccccc1F)S(=O)(=O)c1ccc2c(c1)C(C)(C)C(=O)N2C	3	2	-3	-6	0
COc1ccccc1C(=O)N1CC(=O)Nc2ccc(C)cc2C1c1ccc(F)cc1 (stereo unspecified)	1	3	-4	-8	1
CN(C)S(=O)(=O)N1CCC(Oc2cccc(C(=O)NCCC3=CCCCC3)c2)CC1	31*	-10	-31*	-1	1
Cn1cc(Cl)c(C(=O)Nc2cnn(Cc3ccc(F)cc3)c2)n1	5	12	-42*	-4	0
Cc1csc2nc(COC(=O)c3ccccc3NC(=O)c3ccc(C(C)(C)C)cc3)cc(=O)n12	2	-1	0	1	1
CCOC(=O)c1c(NC(=O)CSc2cn(CCNC(=O)c3c(F)cccc3F)c3ccccc23)sc2c1CCC2	-1	-7	7	-4	1
Cc1cc2c(s1)c1cnn(Cc3c(F)ccc(C)c3Cl)c(=O)c1n2C	3	-5	-23	3	1
CCc1cccc(C)c1NC(=O)C(CC)n1ncn2c(cc3cc(C)ccc32)c1=O (stereo unspecified)	3	2	14	6	0
C=C(C(=O)Nc1ccccc1)c1ccc(C)cc1	4	2	-49*	3	-1
O=C(Nc1ccccc1)c1cc(N2CCOCC2)nc2ccccc12	1	1	-55*	0	0
N/C(=N\OC(=O)COc1ccc(Br)cc1)c1ccncc1	11	0	-39*	-7	0
CC(=O)c1c(C)[nH]c(C(=O)Nc2ccc(Cl)c(S(=O)(=O)N(C)C)c2)c1C	9	2	-50*	-19	2
CC(=O)Nc1ccc(NC(=O)c2ccccc2C)cc1	-1	2	6	6	0
Cc1ccnc(N/C=C(/NC(=O)c2ccccc2)C(=O)N/N=C\c2ccc(F)cc2)n1	0	0	-37*	-7	-1
COc1cc(OC)c2c(-c3ccccc3)cc(=O)oc2c1C(CC(=O)N1CCCC1)c1ccc2c(c1)OCO2 (stereo unspecified)	12	-2	-36*	-8	0
CCOc1ccc(C(C)=O)cc1COC(=O)c1ccc2c(c1)NC(=O)CS2	3	-6	-2	-1	0
N#Cc1ccccc1Cn1c(=O)n(-c2cccc(C(F)(F)F)c2)c(=O)c2sccc21	1	3	6	0	-1
CCCCN(C(=O)c1cccc(C)c1)c1c(N)n(CCC)c(=O)[nH]c1=O	3	41*	-7	0	0
CN1CCN(C(=O)CCS(=O)(=O)c2cc3c(cc2Cl)NC(=O)CO3)CC1	5	39*	-1	-12	0
Cc1noc(C(=O)N2CCN(c3ccc(F)cc3)CC2)c1Cl	2	5	-69*	-3	0
SMILES	D1 agonist	TRHR PAM	D1 antag	D1 PAM	TRHR ag
O=C(COc1ccccc1[N+](=O)[O-])N1CCC(c2nc3ccccc3o2)CC1	-2	4	-4	0	0
CC1CCN(CC(O)CN2c3ccccc3Sc3ccccc32)CC1 (stereo unspecified)	33*	15	-89*	-9	1
O=C(NCCc1c[nH]c2ccccc12)/C(=C\c1cccs1)NC(=O)c1ccccc1	0	-2	-42*	-7	0
Cc1ccc(S(=O)(=O)Cc2ccc(C(=O)NC3CCCC3)o2)cc1	1	-1	-7	0	0
CCOC(=O)c1c(C)[nH]c(C)c1S(=O)(=O)NCC(=O)Nc1cccc(C(F)(F)F)c1	5	0	-40*	1	0
O=C(Nc1nnc(SCc2ccc(Cl)cc2)s1)c1cnccn1	4	3	-36*	0	0
C=CCNCCCCOc1ccc(OCc2ccccc2)cc1	45*	-1	-6	-5	1
CSc1cccc(Nc2nc3c(S(=O)(=O)c4ccccc4)nnn3c3ccc(Cl)cc23)c1	-1	10	10	5	0
Cc1cc2oc(C(=O)Nc3sc4c(c3C(=O)NCC3CCCO3)CCCC4)cc(=O)c2cc1C (stereo unspecified)	2	-4	-26	-3	1
COc1cccc(CNC(=O)c2ccc(-c3nc(CS(=O)(=O)c4ccccc4)c(C)o3)cc2)c1	5	7	-8	-1	2
NNC(=O)c1sccc1OCc1ccc(F)cc1	5	-12	15	-8	0
COc1ccc(C(=O)NNC(=O)CN2CCC(n3nnc4cc(F)ccc43)CC2)cc1	1	2	-34*	3	0
CCCS(=O)(=O)N1CC(=O)N(c2cc(C)cc(C)c2)C(C)(C(=O)NC2CCCCCC2)C1 (stereo unspecified)	-2	-4	-31*	0	-1
COc1ccccc1NC(=O)Cn1c(=O)c(CNc2ccc(C)cc2)cc2cc3c(cc21)OCCO3	4	3	-16	4	0
O=C(Cc1cccs1)N=Nc1c(O)[nH]c2ccc(Br)cc12	2	1	6	0	0
CN(CCCNC(=O)C1CCC(=O)N1Cc1ccccc1Cl)c1ccccc1 (stereo unspecified)	1	-13	-10	1	0
COc1ccc(C(=O)NC2CC2)cc1OC1CCN(Cc2ccccc2O)CC1	2	-10	-38*	-23	0
O=C(c1cc(-c2ccccc2)on1)N1CCc2ccccc2C1	1	36*	0	-6	1
CCOC(=O)C1=C(C)n2c(s/c(=C/c3cccc([N+](=O)[O-])c3)c2=O)=NC1c1ccc(O)c(OC)c1 (stereo unspecified)	9	3	-90*	2	3
